Sampled rows, rich in hits. Any-hit rate of the full collection: about 9.4%.
NPC1 promoter act = activators of NPC1 promoter; Huh7 NPC1 promoter luciferase reporter, 24 h; Potency, µM (doses to about 9.22 µM), inactives show top-dose activation, usual class: activators; hit rate 2.4% among 320,000; note: % of control where 0% means no effect; nearly all actives have a fitted effect of over 60% in size
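Readout is luciferase luminescence, reflecting NPC1 promoter activation in stably transfected Huh7 cells after 24 h compound exposure at 37 °C in reduced-serum medium with 10% FBS.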
SMN2 splice up = increases expression of the SMN2 splice variant. HEK293 SMN2-luciferase splicing reporter, luminescence, 30-36 h. Potency, µM (highest dose often 46.1 µM), without a hit: top-dose activity change, positive = activation, hits mostly activators. hit rate 2.8% among 210,000. AID 1458; note: % of control where 0% means no effect; nearly all actives have a fitted effect of over 55% in size
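qHTS luciferase splicing reporter: luminescence rises when SMN2 exon 7 is included in transfected HEK293 cells. Compound exposure lasted 30-36 h at 37C, with 4.5 mM final sodium butyrate as control, followed by a ONE-Glo read.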
Rab9 prom act = activates the Rab9 promoter | Huh7 Rab9 promoter-luciferase reporter, luminescence, 24 h | Potency, µM (top dose mostly 9.22 µM), for the others: at the top dose activation, negative = inhibition, hits mostly activators | hit rate 2.8% among 320,000; note: % of control where 0% means no effect; nearly all actives have a fitted effect of over 60% in size
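Huh7 reporter line, Rab9 promoter upstream of luciferase. Compound exposure 24 h at 37 °C in reduced-serum medium with 10% FBS. Read-out: luminescence.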
ELG1 repair inh = ELG1-dependent DNA repair inhibition | AID 504467 | HEK293T ELG1-luciferase reporter, luminescence, 16 h; DNA damage induced by 5-fluorouridine | Potency, µM (series often up to 46.1 µM), without a hit: at the highest dose activity change, negative = inhibition, usual class: inhibitors | hit rate 2.3% among 330,000; note: % is set by controls: 0 for no effect and ±100 for the full control effect; nearly all actives have a fitted effect of over 55% in size
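DMSO vehicle served as the neutral condition. Each well held 2,000 cells given 5-fluorouridine plus compound; after 16 hr at 37 °C/5% CO2, ONE-Glo was added and luciferase measured 30 min later.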
ELG1 genotoxic = genotoxicity induction in ELG1-luciferase HEK293T cells; HEK293T ELG1-luciferase reporter, luminescence, 16 h; Potency, µM (top dose mostly 46 µM), for the others: at the highest dose activity change, positive = activation, hits mostly activators; hit rate 1.3% among 330,000; note: % of control where 0% means no effect; nearly all actives have a fitted effect of over 60% in size
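Genotoxic stress is detected as increased luminescence from luciferase-tagged ELG1 in HEK293T cells, measured with ONE-Glo after a 16 hr treatment at 37 °C.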
FLuc counter = counter-screen for miR-21 project: firefly luciferase inhibitors or activators; AID 588342; hit rate 6.9% among 360,000; Potency, µM (highest dose often 57.5 µM), without a hit: top-dose activity change, negative = inhibition, most hits filed as inhibitors; purified FLuc, Km substrates, luminescence inhibition; P08659;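 note: plate controls were vehicle for no effect and reference inhibitor for full effect; nearly all actives have a fitted effect of over 55% in size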
Target sequence (P08659 whole entry, looked up): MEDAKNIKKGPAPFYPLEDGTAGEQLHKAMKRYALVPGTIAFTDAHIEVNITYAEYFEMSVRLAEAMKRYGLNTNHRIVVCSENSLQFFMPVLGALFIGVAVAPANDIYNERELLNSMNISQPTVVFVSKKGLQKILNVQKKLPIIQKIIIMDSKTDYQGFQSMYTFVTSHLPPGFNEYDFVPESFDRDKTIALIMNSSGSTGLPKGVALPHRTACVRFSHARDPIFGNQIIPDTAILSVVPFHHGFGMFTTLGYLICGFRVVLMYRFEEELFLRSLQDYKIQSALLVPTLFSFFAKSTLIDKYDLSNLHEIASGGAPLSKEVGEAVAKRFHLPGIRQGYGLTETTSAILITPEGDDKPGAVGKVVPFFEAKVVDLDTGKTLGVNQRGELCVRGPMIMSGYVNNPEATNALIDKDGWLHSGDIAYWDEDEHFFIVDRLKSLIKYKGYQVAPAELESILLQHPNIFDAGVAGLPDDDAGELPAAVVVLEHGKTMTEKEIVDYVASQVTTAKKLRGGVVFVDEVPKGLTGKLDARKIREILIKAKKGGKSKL
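Biochemical qHTS of compounds, final roughly 60 µM downward over six points, against 10 nM purified firefly luciferase using Km concentrations of substrates (10 uM D-luciferin, 10 uM ATP) in Tris acetate pH 7.5 buffer; luminescence output.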
* hit, by the source's call; ? = inconclusive; . = no result shown; [ ] = another dose, or the depositor's remark. Calls come from the whole dose curve; as a rule, active = well fitted curve in the direction sought with a large enough effect; inconclusive = small, poorly fitted or top-dose-only effect, or another doubt; inactive = no such curve, though single readings can be large; an effect the other way counts as inactive or inconclusive. Potency is the fitted concentration of half-maximal effect.

SMILES	NPC1 promoter act	SMN2 splice up	Rab9 prom act	ELG1 repair inh	ELG1 genotoxic	FLuc counter
O=C(O)c1ccc(/C=N/NC(=O)c2ccc(F)cc2)cc1	-6.0%	.	1.5%	2.0%	-1.6%	19µM*
CCc1cccc(C)c1NC(=O)C1CCN(S(=O)(=O)c2c(C)noc2/C=C/c2c(C)cc(C)cc2C)CC1	.	.	.	.	.	2.0%
CCCn1c(C)nc2c(c1=O)c1nc3ccccc3nc1n2CCC1=CCCCC1	-6.2%	-32.7%	6.8%	-20.5%	-17.4%	2.0%
O=C(CC(Nc1ccc(F)cc1)C(=O)OCC(=O)c1cccs1)c1ccccc1 (configuration not stated)	?	?	4.47µM*	?	?	?
CN(Cc1ccccc1)C(=O)c1cccc(NC(=O)c2nsc3ccccc23)c1	.	.	.	.	.	9.53µM*
CCN(CC)C(=O)c1ccc2c(c1)N(Cc1ccc(C(F)(F)F)cc1)C(=O)c1ccccc1S2	.	-9.8%	.	.	.	?
O=C(CCN1C(=O)c2ccccc2C1=O)NCCC1=CCCCC1	?	13.9%	2.51µM*	?	29.9%	21.3µM*
Cc1cc(/C=C2/SC(=O)N(CC(=O)N3CCOCC3)C2=O)c(C)n1-c1ccccc1F	3.55µM*	11.2µM*	1.58µM*	?	?	0.379µM*
O=C(N/N=C/c1ccc[nH]1)c1cc(-c2ccc(Cl)cc2)nc2ccccc12	-11.2%	-33.1%	-3.5%	?	-11.5%	12µM*
Cc1ccc(-c2nnc3c4ccccc4c(C)nn23)cc1NC(=O)c1ccccc1Cl	.	5.0%	.	.	.	1.2%
Cc1cccc(-c2cc3nc(C)cc(NCCCn4ccnc4)n3n2)c1	1.7%	-12.7%	-7.6%	-1.7%	?	15.1µM*
Cc1ccccc1-n1nnnc1SCc1ncc(-c2ccccc2)o1	-1.0%	-12.1%	4.2%	-3.7%	-1.3%	?
O=C(NCC1CCCO1)c1sc(=S)n2c1[nH]c(=O)c1ccc(C(=O)N3CCCCC3)cc12 (configuration not stated)	-4.7%	8.7%	1.0%	-16.7%	-1.7%	21.3µM*
Cc1nn2c(-c3cccc(NC(=O)c4ccc(Cl)cc4)c3)nnc2c2ccccc12	.	-4.3%	.	.	.	-7.8%
O=C(Oc1ccc(Oc2ccccc2)cc1)N1CCC(O)CC1	?	.	?	?	?	16.9µM*
Cc1cccc(NC(=O)Nc2ccc(S(=O)(=O)Nc3onc(C)c3C)cc2)c1	22.5%	.	?	?	2.9%	16.9µM*
CCOc1ccc2[nH]c(=O)c(CN(Cc3cccnc3)C(=O)Nc3ccccc3OC)cc2c1	-0.7%	?	-4.1%	?	1.5%	16.9µM*
C/C(=N\NC(=O)c1cc2ccccc2cc1O)c1ccc2c(c1)OCO2	20.8%	14.6%	25.0%	26.1%	10.3%	9.53µM*
COc1cc(OC)cc(C(=O)Nc2ccccc2-c2nc3ccccc3s2)c1	.	-12.8%	.	.	.	-4.1%
COc1ccc(-n2nc(C(=O)NCC(=O)N3CCN(Cc4ccc5c(c4)OCO5)CC3)c3ccccc3c2=O)cc1OC	-7.0%	-10.7%	-2.0%	?	-15.6%	-2.8%
C/C(=N/NC(=O)c1ccc2c(c1)OCO2)c1cccc([N+](=O)[O-])c1	2µM*	.	2.24µM*	?	8.2µM*	6.01µM*
O=c1[nH]c2ccccc2c(O)c1-[n+]1ccccc1	1.8%	.	-2.7%	10.7%	1.2%	3.1%
COc1ccc([N+](=O)[O-])cc1NCc1ccccc1C	1.9%	12.8%	-7.8%	?	9.6%	2.9%
CCC(=O)Nc1cccc(-c2nc3ccccc3o2)c1	10.4%	13.6%	23.8%	-21.0%	11.4%	?
COc1ccccc1NS(=O)(=O)c1ccc(C(=O)OCC(=O)NCc2ccco2)cc1	-1.6%	-8.3%	-7.4%	-0.5%	0.5%	3.9%
SMILES	NPC1 promoter act	SMN2 splice up	Rab9 prom act	ELG1 repair inh	ELG1 genotoxic	FLuc counter
COc1cc(NC(=O)c2cc3cc4ccc(OC)c(Cl)c4nc3s2)cc(OC)c1	.	.	.	.	.	-2.7%
O=C(NC(=S)N1CCN(Cc2ccccc2)CC1)c1cccnc1	-0.3%	.	-6.1%	2.5%	-3.6%	0.0%
COc1ccc(Nc2nc3ccccc3nc2NS(=O)(=O)c2ccc(NC(C)=O)cc2)cc1	2.6%	.	-3.3%	?	9.9%	15.1µM*
Cc1sc2cc3c(c(C(=O)c4ccccc4)[n+]2c1C)-c1cccc2cccc-3c12	0.6%	-61.2%	-21.8%	23.1µM*	-3.7%	-3.5%
O=C(N/N=C/c1c[nH]c2ccccc12)c1cccc(Cl)c1	?	.	?	?	13.9%	21.3µM*
Cc1cc(=O)oc2cc(NC(=O)c3cccc(F)c3)ccc12	?	.	1.41µM*	?	13.1%	-15.9%
CC(C)c1cc(C(=O)N/N=C/c2cccnc2)cs1	-1.2%	?	-5.5%	?	16.1%	?
O=C(CNC(=O)c1cccs1)OCc1c(F)cccc1Cl	-0.4%	.	-1.3%	2.9%	?	15.1µM*
Cc1cccc2cc(CN(Cc3cccs3)Cc3nnnn3Cc3ccccc3)c(=O)[nH]c12	-0.1%	-6.1%	-10.0%	18.4µM*	-3.9%	0.1%
Cn1cc([N+](=O)[O-])c(C(=O)Nc2ccc(-c3nc4ccccc4[nH]3)cc2)n1	?	8.91µM*	?	?	?	2.69µM*
S=C(Nc1ccc(Cl)cc1)c1nc2ccccc2s1	3.98µM*	?	3.55µM*	?	11.3%	6.75µM*
Cc1ccc2nc(-c3ccc(C)s3)c(Nc3ccc4c(c3)OCCO4)n2c1	.	12.6µM*	.	.	.	?
COc1ccc(NC(=O)CSc2nnc(NC(=O)C3CCC3)s2)cc1	3.4%	.	14.4%	?	-0.4%	-0.3%
O=C(Nc1ccccc1-c1nc2ccccc2s1)c1cccnc1	-3.2%	1.6%	-8.2%	-2.0%	-2.1%	3.6%
Nc1nc(C(=O)O)c(N=Nc2ccccc2)c(=O)[nH]1	.	-8.5%[9.22 µM]	.	.	.	.
O=C(O)c1ccc(N/N=C/c2ccc(-c3ccccc3)cc2)cc1	?	3.98µM*	0.316µM*	?	?	0.477µM*
COc1cccc(C(=O)Nc2sc3c(c2C(=O)O)CCCC3)c1	5.2%	.	11.7%	?	-1.0%	21.3µM*
COc1cccc(C(=O)NC(=S)Nc2ccc(N3CCCC3)cc2)c1	-0.5%	-16.7%	-0.3%	-21.3%	-3.4%	?
Brc1ccc2ncnc(Nc3cccc4ccccc34)c2c1	10.1%	-70.8%	-5.0%	1.8%	-1.1%	-8.3%
Cc1c(CNC(C)CCc2ccccc2)c(C(=O)O)c(C)n1Cc1ccc(F)cc1 (configuration not stated)	.	1.4%	.	.	.	-0.3%
C[C@H](CO)N1C[C@H](C)[C@@H](CN(C)S(=O)(=O)c2cccs2)Oc2ccc(NC(=O)Nc3ccccc3)cc2C1=O	.	.	.	23.1µM*	-3.5%	.
COc1ccc(NC(=O)C2CCC(CNS(=O)(=O)c3ccc4c(c3)C(C)(C)C(=O)N4C)CC2)cc1 (configuration not stated)	.	.	.	.	.	2.6%
